# According to PubChem BioAssay AID493151 (Sanford-Burnham Center for Chemical Genomics, 2011):
# The whole screen tested about 1,400 compounds, of which about 860 (61%) were called active.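 Rule for the calls: active = inhibition reaching a set limit, 80% of the first screen's cutoff, at 20 µM in any replicate; inactive = the rest.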 So high a share suggests a set chosen from earlier hits. The full list was thinned out, with actives kept by preference.
# Target: DNA dC->dU-editing enzyme APOBEC-3A (Homo sapiens) (UniProt P31941)
# Sequence (P31941 whole entry, looked up): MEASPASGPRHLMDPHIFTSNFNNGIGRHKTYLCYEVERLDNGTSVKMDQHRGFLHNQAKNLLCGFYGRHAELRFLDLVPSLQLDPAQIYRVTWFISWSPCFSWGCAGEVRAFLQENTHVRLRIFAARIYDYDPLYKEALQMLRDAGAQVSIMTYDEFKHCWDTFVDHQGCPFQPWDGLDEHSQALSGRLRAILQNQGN
# Test: A3A ssDNA deamination blockers, replicate testing – biochemical, single concentration, fluorescence readout, selectivity assay for APOBEC3G inhibitor project, confirmation (AID 493151);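 note: plate controls were DMSO wells with A3A for no effect and wells lacking A3A enzyme for full effect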
# Settings: recombinant A3A, ssDNA deaminase UDG fluorescence assay; at 20 µM; hits give high values
row,SMILES,inhibition
1,CCN(CC)CCOC(=O)c1cc2cc(COC)ccc2o1,80.1% (active)
2,O=C(O)CCn1cc(C=C2C(=O)NC(=S)NC2=O)c(-c2cccc(Br)c2)n1,52.3% (active)
